The panel holds about 83,000 compounds, 20% with a hit somewhere; the sample as a whole holds those more often.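 Treatment: one concentration, 48 hours, 96-well format. Scoring: percent growth, with anything below 10 considered active.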 A number with no mark means an inactive call. The source made the active and inactive calls.
How the values were obtained:
Test in all cases: NCI-60 one-dose screen, 48 h (100 = growth as untreated, 0 = no growth, -100 = all killed)
NCI-H23 lung = details: 10 µM unless noted
NCI-H226 lung = details: 10 µM unless noted
NCI-H322M lung = details: 10 µM unless noted
HOP-62 NSCLC = details: 10 µM unless noted
NCI-H460 lung = details: 10 µM unless noted
HOP-92 NSCLC = details: 10 µM
A549/ATCC NSCLC = details: 10 µM unless noted
786-0 renal = details: 10 µM unless noted
COLO 205 colon = details: 10 µM unless noted
NCI-H522 lung = details: 10 µM unless noted

SMILES	growth (NCI-H23 lung)	growth (NCI-H226 lung)	growth (NCI-H322M lung)	growth (HOP-62 NSCLC)	growth (NCI-H460 lung)	growth (HOP-92 NSCLC)	growth (A549/ATCC NSCLC)	growth (786-0 renal)	growth (COLO 205 colon)	growth (NCI-H522 lung) [%]
Nc1nc(Nc2ccccc2SSc2ccccc2Nc2nc(N)nc(-c3ccc4ccccc4c3)n2)nc(-c2ccc3ccccc3c2)n1	49.9%	59%	91.7%	28.8%	61.1%	92.4%	2.94% (active)	82.6%	106%	
C=C(C)[C@@H]1CC[C@]2(COP(=O)(OCC)OCC)CC[C@]3(C)[C@H](CC[C@@H]4[C@@]5(C)CCCNC(C)(C)[C@@H]5CC[C@]43C)[C@@H]12	37.1%	53.8%	84.7%	62.9%	-32.8% (active)	41%	36.3%	35.7%	-15.4% (active)	
Cc1cc(S(=O)(=O)N(C)C)cc(NCC(=O)NC(=O)NCC(C)C)c1C	94.5%	90.7%	100%	78.6%	109%	84.5%	88%	91.1%	109%	
COc1ccc(C2c3sc4c(C)cccc4c3Oc3nc(CC(=O)Nc4ccccc4)[nH]c(=O)c32)cc1 (configuration not stated)	62.2%	65.8%	95.4%	60.5%	87.1%	59.1%	93.7%	95.3%	106%	
COc1cc(-c2nn(C(C)(C)C)cc2-c2ccnc(NCCCNS(=O)(=O)c3cccc(F)c3)n2)ccc1Cl	77.7%	69.4%	85.3%	65.4%	77.2%	54.9%	50.7%	69.7%	91.5%	
COc1cc(-c2ccc3ncnc(NCc4ccccc4)c3c2)cnc1OC	67%	68.3%	26.3%	36.2%	69.1%	5.49% (active)	38.6%	44.8%	87.6%	
CC1(C)[C@@H](O)CC[C@]2(C)[C@H]3CC[C@@H]4[C@H]5[C@H](C(=O)/C=C\c6ccncc6)CC[C@]5(O)CC[C@@]4(C)[C@]3(C)CC[C@@H]12	49.2%	27.8%	93.4%	89.9%	62.9%	91.9%	71.5%	35.3%	91%	
O=C(NCc1ncc[nH]1)c1ccc(-c2nc3ccc4[nH]ncc4c3c3c2CCCC3)cc1	14.4%	36%	21.4%	17.8%	8.85% (active)	-7.23% (active)	48.2%	25.4%	-10.4% (active)	
CC1(C)CC[C@]2(C(=O)O)CC[C@]3(C)C(=CC[C@@H]4[C@@]5(C)CC/C(=N\OCCC#N)C(C)(C)[C@@H]5CC[C@]43C)[C@@H]2C1	98%	98%	111%	79.2%	93.7%	123%	93.7%	80.8%	111%	
Cc1nc2ncc(-c3ccc4ncnc(NCc5ccccc5)c4c3)cc2[nH]1	67.6%	64.6%	65.7%	38.9%	89.2%	17.4%	77.5%	48.3%	84.4%	
COc1ccc(/C(N)=N/C(N)=N/c2nc3ccccc3s2)cc1	67.8%	77.8%	98.4%	24.5%	82.5%	85.5%	33.1%	79%	103%	
NC(N)=Nc1ccc(Oc2ccc(Nc3ccc(Cl)c(C(F)(F)F)c3)cc2)cc1	11.8%	48.9%	68.5%	76.4%	-0.702% (active)	34.1%	31.1%	34.6%	20%	
Nn1c(N/N=C/c2nc3ccccc3s2)n[nH]c1=S	91.8%	104%	109%	74.8%	110%	98.7%	95.3%	96.1%	115%	
CC(=O)Nc1cccc(Nc2nc(N[C@H](C)c3ccccc3)c3ccccc3n2)c1	52.3%	82.6%	90.3%	72.6%	41.2%	22%	40.7%	54.9%	44.1%	
COC[C@]12CCC(C)(C)C[C@H]1C1=CC[C@@H]3[C@@]4(C)CCCNC(C)(C)[C@@H]4CC[C@@]3(C)[C@]1(C)CC2	-83.9% (active)	-61.5% (active)	-50.5% (active)	46.6%	-69% (active)	-3.83% (active)	10.1%	-83.1% (active)	-59.6% (active)	
CC1(C)CC[C@]2(C(=O)N3CCOCC3)CC[C@]3(C)C(=CC[C@@H]4[C@@]5(C)C/C(=C/c6ccco6)C(=O)C(C)(C)[C@@H]5CC[C@]43C)[C@@H]2C1	86.6%	69%	102%	87%	98.5%	77.8%	87.8%	79.5%	108%	
Cn1ccnc1C(=O)/C=C/c1ccc(CNC(=O)c2c(F)c(F)c(F)c(F)c2F)cc1	52.5%	69.5%	81%	66.5%	7.14% (active)	117%	70.4%	28%	102%	
C[C@@H](Nc1c(C#N)cnc2ccc(-c3cnc(Cl)c(NS(C)(=O)=O)c3)cc12)c1ccccc1	6.8% (active)	-3.88% (active)	12.1%	11.6%	2.56% (active)	-14.5% (active)	4.78% (active)	4.25% (active)	16.5%	
Nc1nc(Nc2ccccc2SSc2ccccc2Nc2nc(N)nc(-c3ccccc3)n2)nc(-c2ccccc2)n1	50.8%	59%	92.4%	17.1%	53.2%	69.7%	3.73% (active)	68.2%	115%	
N/C(=N\C(N)=N\c1nc2ccccc2s1)c1ccc2ccccc2c1	53.2%	62.7%	96.8%	-28% (active)	68.1%	88.6%	9.92% (active)	87.9%	109%	
O=C(Nc1ccc2c(ccn2Cc2ccccn2)c1)c1cnccn1	97%	88.3%	106%	72.7%	105%	91.4%	86.1%	87.6%	120%	
N#Cc1c(-c2cccs2)cc(-c2cnccn2)nc1SCC(=O)Nc1ccc(Br)cc1	74.8%	81.5%	88.5%	71.3%	70.6%	98.6%	72.3%	80.9%	96.4%	
O=C1C(c2ccccc2)=C(N2CCc3ccccc32)OC1(Cl)Cl	60.1%	89.2%	86.3%	98.1%	88.2%		85%	60.1%	-8.41% (active)	75.3
CC(C)(C)n1nnnc1C(Nc1cccc2c1OCO2)c1cc2cccc3ccc4cccc1c4c32 (configuration not stated)	87.4%	82.2%	96%	98.8%	88.8%		81.3%	93.2%	103%	78.8
Nc1ncc(-c2ccc(NS(=O)(=O)c3ccc(Cl)c(Cl)c3)cc2)[nH]1	95.9%	87.3%	97%	113%	93.6%		92.5%	93.8%	109%	92.7
CNc1ncc2cc(-c3ccc(-c4ncccc4F)cc3Cl)c(=O)n(CC3OCC(N)CO3)c2n1 (configuration not stated)	78.4%	64.3%	79.5%	47.1%	102%		57.1%	56.9%	46.4%	75.7
CC(=O)N(C)C1CCc2c(sc(NC(=O)c3ccc(C(C)(C)C)cc3)c2C(N)=O)C1 (configuration not stated)	85.3%	47.3%	78.7%	34.7%	10.8%		39.8%	90.9%	103%	70.4
COc1cc2nc(Cl)nc(Nc3cccc(C4=Nc5c(N)nc(N)nc5NC(c5ccc(Cl)cc5)C4)c3)c2cc1OC (configuration not stated)	87.8%	90.4%	86.3%	18%	2.91% (active)		37.2%	-52.1% (active)	21.5%	34.6
